Rows were chosen to be rich in hits. Some 20% of all compounds tested hit in one or more screens of this group.
Cycloheximide cs: counter-screen hit for Shiga toxin inhibitors, cycloheximide; cell reporter, cycloheximide protein synthesis inhibition counterscreen; max response, %; 300,000 tested, 12% active; in the data active = max response mostly above about 13%, no sharp cut-off; inactive = mostly below about 14%; also: read at 38.3 µM for the half of the compounds with a filed dose
HCMV antiviral: inhibitors of human cytomegalovirus | 410,000 tested, 4.5% active | activity change, negative = inhibition, % at 57.5 µM | HFF cells, HCMV-luciferase reporter, 72 h; stronger effect = lower value; in the data active = activity change below about -60%; inconclusive = no clear call, values can overlap the other calls; inactive = above about -39%
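Luciferase read-out from HCMV-luciferase-infected HFFs (MOI 1 PFU/cell) 72 h post infection at 37C; compounds added after 16 h cell attachment; activity normalized between buffer-only basal and Salinomycin (10uM) inhibitor controls.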
Pf growth 48h: P. falciparum growth inhibition at 48 hours (one generation). P. falciparum luciferase growth in erythrocytes, 48 h. Potency, µM (highest dose often 28.7 µM), usual class: inhibitors. 310,000 tested, 5.9% active
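Cell-based growth assay: transgenic P. falciparum expressing firefly luciferase, cultured in red cells within RPMI 1640 containing 0.5% w/v Albumax, 24 mM bicarbonate and gentamycin. A drop in luciferase activity indicates inhibition.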
Shiga toxin inh: inhibitors of Shiga toxin in Vero cells. Vero cells, Shiga toxin protein synthesis inhibition reporter. inhibition, % at 38.7 µM. 290,000 tested, 9.2% active; in the data active = inhibition mostly above about 28%, no sharp cut-off; inactive = mostly below about 43%
Pf growth 96h: P. falciparum growth inhibition at 96 hour, primary screen for plastid delayed-death inhibitors. Potency, µM (series often up to 28.7 µM), actives largely listed as inhibitors. 320,000 tested, 6.9% active. P. falciparum luciferase reporter growth, 96 h
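Two-generation exposure (96 h) targets delayed-death phenotype. Reporter parasites carrying integrated firefly luciferase, in red cells at 2% hematocrit and 0.05% parasitemia final, kept at 37 C, 5% CO2; luminescence loss indicates inhibition.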
A number is an active result; n = inactive; u = inconclusive; x = not tested or not shown; [ ] = another dose, or the depositor's remark. Unless noted, calls follow the shape of the dose curve; as a rule, active = well fitted inhibition curve with a large enough effect; inconclusive = small, poorly fitted or top-dose-only effect, or another doubt; inactive = no such curve, though single readings can be large or run the other way.

SMILES | Cycloheximide cs | HCMV antiviral | Pf growth 48h | Shiga toxin inh | Pf growth 96h
COc1ccc(C(c2sc3ncnn3c2O)N2CCN(c3ccccc3F)CC2)cc1OC (stereo not given) | 20 | n | u | n | n
CCOC(=O)C1(Cc2cccc(OC)c2)CCN(Cc2cccc(OC)c2O)CC1 | n | -73 | u | n | 13µM
Cc1cccc(NC(=O)c2oc3ccc(S(=O)(=O)N4CCOCC4)cc3c2C)c1C | n | n | 4.7µM | n | n
O=C(NCc1cccs1)c1ccc(Cn2c(SCc3cccc(F)c3)nc3cccnc32)cc1 | x | -70 | x | x | x
O=C(c1nc(-c2ccccc2)n(-c2ccccc2)n1)N1CCN(S(=O)(=O)c2ccccc2)CC1 | n | u | 9.28µM | n | x
O=C(OCc1cc(=O)n2c(n1)sc1ccccc12)c1cccc(O)c1 | 23 | n | n | 49 | n
Cc1c(-c2cccc(NC(=O)Nc3ccc(Cl)cc3)c2)nc2ncccn12 | x | -86 | x | x | x
COc1ccc(C2=NC(c3ccccc3)CO2)cc1 (stereo not given) | 56 | x | n | 96 | n
CCCCc1c(O)nc(SCC(=O)NCCc2ccc(OC)c(OC)c2)[nH]c1=O | n | n | n | n | 5.9µM
CC(NC(=O)Cc1cccs1)c1ccc2c(c1)OCO2 (stereo not given) | n | n | n | n | u
O=C(Cn1[nH]c(=O)c2ccccc2c1=O)N1CC=C(c2ccccc2)CC1 | n | n | x | n | n
O=C(/C=N/NC(=O)c1ccccc1Br)c1ccccc1 | 46.2 | n | n | 80.9 | n
CCc1nnc2c(N3CCN(c4cc(Cl)ccc4C)CC3)nc3ccccc3n12 | x | n | x | x | x
CNC(=O)CN(c1ccc(C23CC4CC(CC(C4)C2)C3)cc1)S(C)(=O)=O | n | -60.4 | u | n | n
CC(C)(C)OC(=O)NCCc1nnc(SCC(=O)Nc2ccc(Br)cc2)o1 | n | n | n | n | n
Nc1cccc(-c2nc3ccccc3[nH]2)c1 | 22 | n | n | 71 | n
COc1ccc(NC(=O)c2oc3ccccc3c2C)c(OC)c1 | 16 | n | n | 46 | n
O=C(Nc1ccccc1)C1=C[C@H](c2ccc(C(F)(F)F)cc2)C[C@H](OCc2ccc(CO)cc2)O1 | n | n | u | n | u
Cc1ccc(NC(=O)C(Nc2cccc(C)c2)c2ccccc2)cc1 (stereo not given) | 22 | u | n | n | u
Cn1c(O)c(N=NC(=O)Cn2c(C(F)(F)F)nc3ccccc32)c2ccccc21 | n | n | n | n | n
O=C(c1cccs1)N1CC=C(c2ccccc2)CC1 | x | n | n | x | n
O=C(/C=C/c1ccco1)Oc1ccc(C(=S)N2CCOCC2)cc1 | 35 | n | n | n | n
CC1CN(C(c2cccs2)c2sc3ncnn3c2O)CC(C)O1 (stereo not given) | n | n | n | n | u
Cc1nc(CN(C)C(=O)c2cc(COc3ccc4ncccc4c3)on2)cs1 | n | -65 | n | n | n
Cc1cc(OCC(=O)Nc2ccc(S(=O)(=O)N3CCN(C)CC3)cc2)ccc1Br | n | n | 11.7µM | n | 6.57µM
SMILES | Cycloheximide cs | HCMV antiviral | Pf growth 48h | Shiga toxin inh | Pf growth 96h
CN(C)c1ccc(/C=N/N2CCN(c3ccccn3)CC2)cc1 | 34.4 | n | n | 90.7 | n
COc1cc(/C=C/C(=O)c2ccc3c(c2)OCO3)cc(OC)c1OC | x | x | n | x | u
COc1ccc(C(=O)NNC(=O)COc2ccc(Cl)cc2)c(OC)c1 | n | u | n | n | u
CC1(/[N+]([O-])=C\c2ccccc2F)CCCCC1=O (stereo not given) | n | n | n | n | n
CCOc1ccc(NC(=S)NC(=O)/C=C/c2ccco2)cc1 | 13.2 | n | n | x | 11.7µM
COC(=O)c1ccc(OCC(O)CN(CC(C)C)CC(C)C)cc1 (stereo not given) | n | n | 13µM | n | u
CCOC(=O)c1[nH]c(C)c(C(=O)N2CCc3ccccc32)c1C | n | -91.7 | u | n | n
CCC(=O)C1CCCN(C(=O)c2ccc(OC3CCN(C(=O)CCOC)CC3)cc2)C1 (stereo not given) | n | n | n | n | n
O=C(Nc1ccc(-c2nc3cccnc3s2)cc1)c1ccc(Br)o1 | 47 | -91 | u | 53 | u
O=c1c2ccccc2c(C=Nc2ccccc2O)c(O)n1-c1nccs1 | n | n | 13µM | n | u
O=C(C1CC1)N(CCc1ccccc1)Cc1nc2ccccc2c(=O)[nH]1 | n | n | n | n | 15µM
O=C1c2ccccc2NC(c2ccccc2)N1/N=C/c1ccccc1 (stereo not given) | n | n | n | n | n
O=C(O)c1cc2ccc3cccc4ccc(c1)c2c34 | n | n | x | n | n
COc1ccc2[nH]c(=O)c(CN(CC3CCCO3)C(=O)Nc3ccc(F)cc3)cc2c1 (stereo not given) | n | n | n | n | n
Cc1cccc(C)c1OCc1cc(C(=O)N2CCN(c3ccccn3)CC2)no1 | 44 | n | n | 46 | u
O=C(NCCC1=CCCCC1)c1ccc2c(c1)N(Cc1cccc(Cl)c1)C(=O)c1ccccc1S2=O (stereo not given) | x | -63 | x | x | x
